Test results from PubChem BioAssay (EPA / NIEHS).
Active and inactive are the calls of the source. The calls were made as follows: active = hit-call score of the fitted dose curve at least 0.9, where 1 is the maximum; inactive = score below 0.9.

Experiment: CCTE_Simmons_MITO_max_resp_rate: CCTE's HepG2 Seahorse XF Respirometric Screening Assay at Maximal Respiratory State [uncoupled], Simmons Lab (AID 2284002)
Settings: actives raise or lower the signal
Description: CCTE_Simmons_MITO is cell-based, respirometric assay using HepG2 cells and a Seahorse XF Analyzer to measure oxygen consumption rates over four temporal phases spanning a total of 72 minutes: pre-injection (pre-treatment), basal (following test compound injection), maximal (following FCCP uncoupler injection), and inhibited (following rotenone/antimycin A injection)CCTE_Simmons_MITO_max_resp_rate is one of 4 assay components calculated from the CCTE_Simmons_MITO assay. It is designed to make measurements of maximal respiration using a form of respirometric reporter, as detected with […] signals by Seahorse XF96 technology. Data from the assay component CCTE_Simmons_MITO_max_resp_rate was analyzed at the endpoint, CCTE_Simmons_MITO_max_resp_rate_OCR, with bidirectional fitting relative to DMSO as the negative control and baseline of activity. Using a type of respirometric reporter, measures of maximal respiration for gain or loss-of-signal activity can be used to understand cellular oxygen consumption as it relates to cellular respiration. To generalize the intended target to other relatable targets, this assay endpoint is annotated to the mitochondria intended target family, where the subfamily is respiration.
Test chemicals were administered as a titrated series of 7 concentrations from 125 nM up to 100 uM [final] prior to kinetic endpoint detection at 6 minute intervals [3 min mix followed by 3 minutes measure] for 72 minutes. Three biological replicates of technical singles were run for every chemical concentration tested. Dimethylsulfoxide [DMSO] was used as the vehicle control. The electron transport chain inhibitor fenpyroximate was used as the positive control for decreased basal respiration and was administered as a titrated series of 6 concentrations from 250 nM up to 2.75 uM [final] with technical triplicates for the top concentration only. The uncoupler 2,4-dintirophenol was used as the positive control for increased basal respiration and was administered as a titrated series of 6 concentrations from 938 nM up to 40 uM [final] with technical triplicates for the top concentration only. A Seahorse XF Analzyer is required to measure the response.

Row | Compound | outcome | AC50
1 | COc1ccc2c(c1)c(CC(=O)O)c(C)n2C(=O)c1ccc(Cl)cc1 | inactive | –
2 | C=CCOC(=O)c1ccccc1C(=O)OCC=C | inactive | –
3 | COc1ccc(S(=O)(=O)N2C(=O)[C@@](c3ccccc3OC)(N3C[C@H](O)C[C@H]3C(=O)N(C)C)c3cc(Cl)ccc32)c(OC)c1 | inactive | –
4 | Cc1oc(-c2ccccc2)nc1CCOc1cccc2c1ccn2CCC(=O)O | inactive | –
5 | CCCCC(CC)COC(=O)CC(C(=O)OCC(CC)CCCC)S(=O)(=O)O (stereo not given) | – | 85.2 µM (active)
6 | COc1cc(S(=O)(=O)O)c(C)cc1N=Nc1c(O)ccc2cc(S(=O)(=O)O)ccc12 | inactive | –
7 | CC(C)(C)c1cc(O)c(C(C)(C)C)cc1O | – | 36.7 µM (active)
8 | Cc1c(C(=O)O)c(O)cc2c1C(=O)c1c(O)c([C@@H]3O[C@H](CO)[C@@H](O)[C@H](O)[C@H]3O)c(O)c(O)c1C2=O | inactive | –
9 | Cc1cccc(Nc2cc(Cl)nc(SCC(=O)O)n2)c1C | inactive | –
10 | CN[C@H]1CC[C@@H](c2ccc(Cl)c(Cl)c2)c2ccc(S(N)(=O)=O)cc21 | inactive | –
